Source: PubChem BioAssay

What was measured:
[1] = tested on: Human papillomavirus type 1a protein E7 (residues 44-93); assay: HPV1a E7 fragment binders on microarrays, primary screen, biochemical, small-molecule microarray, residues 44-93, 635 nm fluorescence (AID 1108); settings: small-molecule microarray binding, fluorescence 635 nm; higher = more signal;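 note: E7 fragment applied at 1 µg/mL in TBST for 1 h at 4 C; score combines spot fluorescence with its signal to noise ratio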
[2] = modulators of HCV replicon luciferase signal, primary screen, HCV replication inhibitor project, Huh7 cells, luciferase reporter (AID 1109); settings: 48 h, higher = more signal;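 note: huh7 hepatoma cells harbouring a luciferase neomycin HCV replicon reporter; luciferase luminescence as measure of HCV replicon replication; test concentration not given here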
[3] = target: Left-right determination factor 2 (Homo sapiens) (UniProt O00292); assay: LEFTY2 binders on small-molecule microarrays, primary screen, biochemical, small-molecule microarray, 635 nm fluorescence scan (AID 1110); settings: LEFTY2 binding, higher = more signal
[4] = target: Calmodulin-1 (Homo sapiens) (UniProt P0DP23); assay: CALM1 binders on microarrays, EGTA buffer, profiling panel, biochemical, small-molecule microarray, Cy5-labelled CALM1 (AID 1111); settings: Cy5-CALM1 binding fluorescence, higher = more signal;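 note: labelled calmodulin applied in Tris saline Tween buffer holding calcium plus EGTA and DTT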
[5] = target: Calmodulin-1 (Homo sapiens) (UniProt P0DP23); assay: calcium-bound CALM1 binders on microarrays, profiling panel, artefact control for SMM control-protein annotation, biochemical, small-molecule microarray, Cy5-labelled CALM1, plus calcium (AID 1112); settings: Cy5-CALM1 binding fluorescence, higher = more signal;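 note: score merges spot fluorescence with signal to noise from triplicate slides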
[6] = small-molecule microarray binders of probe aWnt5a, primary screen, biochemical, biotinylated probe, 635/667 nm fluorescence (AID 1113); settings: higher = more signal;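 note: score merges 667 nm fluorescence intensity with signal-to-noise per printed feature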
[7] = small-molecule microarray binders of probe aShh, primary screen, biochemical, biotinylated probe, 635/667 nm fluorescence (AID 1114); settings: higher = more signal;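 note: probe is biotin-labelled aShh protein from a stem cell growth factor screen; measures binding of labelled protein to compounds printed on the slide; score merges feature fluorescence at 667 nm with signal-to-noise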
[8] = small-molecule microarray binders of probe aNog, primary screen, biochemical, biotinylated probe, 635/667 nm fluorescence (AID 1115); settings: higher = more signal;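 note: probe is biotinylated aNog protein used at 0.15 µg/mL for 1 h at 4 C; z-score combines 667 nm fluorescence of each spot with its signal to noise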
[9] = target: Torsin-1A-interacting protein 1 (Homo sapiens) (UniProt Q5JTV8); assay: LAP1 binders from COS7 cell lysate, primary screen, small-molecule microarray, 635/667 nm fluorescence (AID 1116); settings: COS7-hLAP1 lysate binding, 635 nm fluorescence, higher = more signal
[10] = target: Alpha-bungarotoxin (Bungarus multicinctus) (UniProt P60615); assay: alpha-bungarotoxin binders on microarray, profiling panel, artefact control for SMM control protein annotation, biochemical, small-molecule microarray, Alexa647 label, 635/667 nm fluorescence (AID 1117); settings: alpha-BTX-A647 binding fluorescence, higher = more signal
Alpha-bungarotoxin (Bungarus multicinctus), sequence (P60615 whole entry, looked up): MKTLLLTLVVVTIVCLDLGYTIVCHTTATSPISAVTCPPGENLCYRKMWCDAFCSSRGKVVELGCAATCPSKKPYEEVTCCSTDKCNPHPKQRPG

Left-right determination factor 2 (Homo sapiens), sequence (O00292 whole entry, looked up): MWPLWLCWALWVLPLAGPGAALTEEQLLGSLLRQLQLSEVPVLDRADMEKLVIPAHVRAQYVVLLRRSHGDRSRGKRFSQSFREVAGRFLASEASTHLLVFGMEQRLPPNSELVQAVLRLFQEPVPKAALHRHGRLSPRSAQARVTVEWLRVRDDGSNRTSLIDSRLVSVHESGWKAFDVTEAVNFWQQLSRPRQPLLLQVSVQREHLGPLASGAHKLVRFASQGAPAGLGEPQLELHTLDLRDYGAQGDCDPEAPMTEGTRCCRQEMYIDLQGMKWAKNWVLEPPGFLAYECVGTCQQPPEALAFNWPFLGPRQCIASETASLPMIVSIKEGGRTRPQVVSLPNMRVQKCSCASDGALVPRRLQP
Torsin-1A-interacting protein 1 (Homo sapiens), sequence (Q5JTV8 whole entry, looked up): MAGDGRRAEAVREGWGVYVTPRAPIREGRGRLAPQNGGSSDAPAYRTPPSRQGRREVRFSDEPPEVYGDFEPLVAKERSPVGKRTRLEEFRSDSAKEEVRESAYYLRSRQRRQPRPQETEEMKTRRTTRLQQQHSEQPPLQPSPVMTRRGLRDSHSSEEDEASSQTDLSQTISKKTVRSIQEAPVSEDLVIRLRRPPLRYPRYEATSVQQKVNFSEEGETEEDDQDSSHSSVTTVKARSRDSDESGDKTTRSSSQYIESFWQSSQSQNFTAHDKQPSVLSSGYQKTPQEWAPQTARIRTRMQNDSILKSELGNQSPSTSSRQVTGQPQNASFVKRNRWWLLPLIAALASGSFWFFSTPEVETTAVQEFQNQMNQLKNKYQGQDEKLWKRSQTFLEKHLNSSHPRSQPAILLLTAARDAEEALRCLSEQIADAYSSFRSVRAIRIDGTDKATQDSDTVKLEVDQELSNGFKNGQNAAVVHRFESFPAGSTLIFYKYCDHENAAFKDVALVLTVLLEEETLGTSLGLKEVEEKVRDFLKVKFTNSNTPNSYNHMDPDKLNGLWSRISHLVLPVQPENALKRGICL

| SMILES | composite z-score [1] | z-score [2] | composite z-score [3] | composite z-score [4] | composite z-score [5] | composite z-score [6] | composite z-score [7] | composite z-score [8] | composite z-score [9] | composite z-score [10] |
| --- | --- | --- | --- | --- | --- | --- | --- | --- | --- | --- |
| Cn1c(=O)n2n(c1=O)[C@H]1[C@H](O)[C@@H]3O[C@@H]3C(=NOCc3ccccc3)[C@H]1CC2 | 0.729 | -1.28 | -0.0238 | -0.17 | 0.33 | -0.232 | -0.0339 | -0.0524 | -0.0588 | 0.0868 |
| C[C@H]1COC(=O)[C@@H]2CCCN2C(=O)[C@@H](C)COC(=O)[C@H](Cc2ccccc2)NC1=O | 0.851 | -1.34 | 0.474 | -0.099 | -0.447 | -0.124 | -0.206 | -0.3 | 0.308 | 0.158 |
| O=C1OCCC=C1C(O)CCc1ccccc1 (stereo not given) | -0.0602 | -0.364 | 0.791 | -0.818 | -0.679 | -0.0981 | -0.13 | 0.0229 | 0.128 | 0.642 |
| CCC1=NOC(CCC2CC(OC(=O)NCc3cccc4c3OCO4)CC3(CCCC(COC(=O)NCCc4ccccc4OC)O3)O2)C1 (stereo not given) | 1.21 | -1.35 | 0.0276 | 1.21 | 0.712 | -0.139 | -0.0793 | 0.249 | 0.528 | 0.473 |
| CCN1C(=O)[C@H]2[C@H]3[C@H](O)[C@H](O)CC(=O)[C@H]3CC[C@H]2C1=O | 0.566 | -0.693 | 0.872 | -0.123 | -0.448 | -0.0472 | 0.0278 | -0.158 | 0.161 | 0.113 |
| CC[C@@H](c1ccccc1)n1c(=O)n2n(c1=O)[C@H]1[C@H](O)[C@@H]3O[C@@H]3C(=NOC[C@@H](O)COCc3ccco3)[C@H]1CC2 | -0.629 | -2.55 | 0.0632 | -1.26 | -1.51 | -0.145 | -0.276 | 0.618 | -0.298 | -0.201 |
| O=C1[C@H]2[C@H]3[C@H](O)[C@H](O)CC(=NOC[C@@H](O)COCc4ccco4)[C@H]3CC[C@H]2C(=O)N1C[C@@H]1CCCO1 | -0.317 | -0.205 | 1.19 | -0.428 | -1.53 | -0.0037 | 0.0899 | -0.158 | 0.583 | 0.349 |
| COC(=O)NCC=Cc1nc(CCCO)co1 | 0.722 | -0.0343 | 0.493 | -0.368 | -0.98 | -0.0462 | 0.0141 | -0.137 | 0.116 | -0.498 |
| CO[C@@H]1C=CCC(=O)N[C@@H](C)C(=O)OC[C@@H](OC)[C@H](C)CCCC(=O)OC[C@H]1C | -2.89 | -1.41 | 1.41 | -1.23 | -2.04 | -0.0694 | -0.206 | -0.345 | 0.95 | -0.11 |
| CO[C@@H]1COC(=O)[C@@H](C)COC(=O)[C@@H](C)NC(=O)CC=C[C@@H]1C | -1.03 | -2 | 1.51 | -0.99 | -2.06 | -0.2 | -0.13 | 0.0629 | 0.638 | -0.553 |
| CC(C)=NOC[C@@H](C)[C@H](OCc1ccccc1)C(C)C | -1.19 | -0.801 | -0.0001 | -0.211 | -0.285 | -0.0758 | -0.0709 | -0.402 | -0.368 | 0.213 |
| CCCCC#C[C@@H]1C=C[C@H](Oc2ccc(C(=O)OC)cc2)[C@@H](COC(=O)OCC)O1 | 0.42 | -3.22 | 0.494 | -0.184 | -0.581 | -0.0735 | -0.2 | 0.129 | 1.19 | 0.807 |
| CC(CCN1CCCc2nc(C)c(C)cc21)=NO[C@@H](C)c1cc(-c2c(C)cc(C)cc2C)no1 | 0.788 | -0.414 | 0.231 | 0.446 | -0.17 | -0.101 | 0.0952 | 0.173 | 0.601 | 0.494 |
| CCOC(=O)CCN1C(=O)[C@H]2[C@H]3[C@H](O)[C@H](O)CC(=NOCc4ccccc4)[C@H]3CC[C@H]2C1=O | -0.207 | 0.676 | 0.389 | -0.205 | -0.329 | -0.174 | -0.0977 | -0.0312 | 0.0908 | 0.857 |
| CO[C@H]1COC(=O)CC=C[C@@H](C)[C@H](OC)COC(=O)[C@@H]2CCCN2C(=O)CC=C[C@@H]1C | -0.298 | 0.443 | 1.32 | -1.02 | -1.82 | -0.0819 | -0.138 | -0.748 | 0.159 | -0.41 |
| CSCC[C@@H]1NC(=O)CC=C[C@@H](C)COC(=O)[C@@H](C)COC1=O | -2.17 | 0.371 | 0.294 | -1.31 | -1.61 | -0.197 | -0.366 | -0.15 | 0.574 | -2.23 |
| Cc1ccc(S(=O)(=O)NC(CCc2ccccc2)CC(=O)C(C)(C)C)cc1 (stereo not given) | 0.52 | -2.04 | 0.445 | -0.0921 | -0.418 | -0.125 | 0.304 | -0.0626 | -0.0055 | 0.369 |
| CC(C)=NO[C@H](C)c1cn([C@H](CO)Cc2ccccc2)nn1 | 0.216 | -0.463 | 0.13 | 0.0595 | -0.0004 | 0.0438 | 0.0121 | 0.145 | -0.197 | -0.0691 |
| CCOC(=O)[C@H](CC(C)C)NC(=O)CCC1CC(OC(=O)NCc2cccc3ccccc23)CC2(CCCC(COC(=O)NCCCN3CCCC3=O)O2)O1 (stereo not given in full) | 1.15 | -1.12 | 0.446 | 0.446 | -0.385 | -0.194 | -0.206 | -0.467 | 0.196 | 0.754 |
| CCN1C(=O)[C@H]2[C@H]3[C@H](O)[C@H](O)CC(=NNC(=O)OCc4ccc(OC)cc4)[C@@H]3CC[C@H]2C1=O | -0.246 | -0.193 | -0.0843 | -0.484 | -0.732 | -0.261 | 0.401 | -0.272 | -0.717 | 0.374 |
| C[C@H]1Cc2c(COc3ccccc3)nc3c(c2CO1)CN(CCOc1ccccc1)CC3 | 1.14 | -0.228 | 0.635 | 0.625 | -0.255 | -0.172 | 0.0144 | -0.502 | 0.647 | 0.161 |
| CC(C)CON=C1C[C@@H](O)[C@@H](O)[C@@H]2[C@@H]3C(=O)N(c4ccc(F)cc4F)C(=O)[C@@H]3CC[C@H]12 | 1.38 | -0.666 | 0.923 | 0.0597 | -0.809 | -0.0735 | -0.0169 | 0.106 | 0.272 | 0.198 |
| O=C(NN=C1C[C@@H](O)[C@@H](O)[C@@H]2[C@@H]3C(=O)N(Cc4ccccc4)C(=O)[C@@H]3CC[C@@H]12)OCc1ccccc1 | -0.572 | 0.104 | 0.401 | -0.619 | -0.786 | -0.143 | -0.197 | -0.223 | -0.0694 | 0.0077 |
| CC(=O)Nc1ccc([C@@H]2N[C@H](C(=O)O)CC[C@H]2C)cc1 | -0.0931 | 1.1 | 0.523 | -0.105 | -0.635 | -0.0203 | -0.226 | -0.213 | 0.14 | 0.273 |
| C[C@@H]1CC[C@H]2C(=O)O[C@@H](COc3ccc(C(C)(C)C)cc3)CN2[C@@H]1c1ccc(Br)cc1 | -0.631 | -0.0485 | -0.403 | -0.121 | 0.578 | -0.179 | -0.289 | 0.105 | -0.319 | 0 |
